# Source: PubChem (National Center for Advancing Translational Sciences (NCATS))
# This is a sample that favours compounds with a hit; in the whole collection about 3.2% have one here.
# Tau fibril FP = inhibitors of human tau fibril formation | K18 P301L tau heparin fibrillization, Alexa594 FP, 6 h | Potency, µM (highest dose often 57.7 µM), inactives show top-dose activity, negative = inhibition, hits mostly inhibitors | actives 0.39% (n = 280,000) | AID 1468; note: nearly all actives have a fitted effect of over 55% in size
# Target sequence (P10636 561-689 P618L limits assumed): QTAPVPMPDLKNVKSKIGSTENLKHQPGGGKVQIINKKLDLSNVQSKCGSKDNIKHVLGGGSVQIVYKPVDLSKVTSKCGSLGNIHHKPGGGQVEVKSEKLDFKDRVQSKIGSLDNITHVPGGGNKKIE
#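 Quantitative HTS format: compounds meet 15 uM recombinant K18 P301L tau and Alexa 594-tau tracer in 100 mM sodium acetate pH 7; 20 uM heparin triggers fibrillization at 37 C over 6 hr; FP gives the signal.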
# GoLoco inh red = blocks human Gai1 binding to RGS12 GoLoco peptide, red readout; P63096; Gai1:RGS12 GoLoco peptide FP, rhodamine, 10 min; Potency, µM (series often up to 61.6 µM), for the others: top-dose activity, negative = inhibition, actives largely listed as inhibitors; actives 0.44% (n = 230,000); active = well fitted inhibition curve with a large enough effect, not every such curve was filed as active; inactive = no such curve, though single readings can be large or run the other way; note: nearly all actives have a fitted effect of over 30% in size
# Target sequence (P63096 whole entry, looked up): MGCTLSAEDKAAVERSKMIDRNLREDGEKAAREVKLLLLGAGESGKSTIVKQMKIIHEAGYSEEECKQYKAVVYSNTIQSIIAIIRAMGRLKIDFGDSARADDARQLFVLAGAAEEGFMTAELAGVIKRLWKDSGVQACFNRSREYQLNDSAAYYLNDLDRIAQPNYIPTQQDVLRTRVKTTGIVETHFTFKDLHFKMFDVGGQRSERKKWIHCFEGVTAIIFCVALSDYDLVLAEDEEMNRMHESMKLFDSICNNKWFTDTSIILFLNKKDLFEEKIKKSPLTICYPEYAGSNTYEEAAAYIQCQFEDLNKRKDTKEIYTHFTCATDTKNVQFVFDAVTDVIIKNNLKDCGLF
# TRb-SRC2 inh = inhibitors of human thyroid hormone receptor beta-SRC2 interaction. TRbeta-SRC2 peptide binding, fluorescence polarization; receptor liganded with 1 µM T3. actives 0.065% (n = 280,000). AID 1469. Potency, µM (series often up to 106 µM), for the others: top-dose activity change, negative = inhibition, actives largely listed as inhibitors;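 note: plate controls were bound peptide for no effect and peptide without receptor for full effect; nearly all actives have a fitted effect of over 50% in size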
#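 A fluorescence polarization screen tested compounds at multiple concentrations against complex formation between 0.6 uM TRb ligand-binding domain and 20 nM Texas Red SRC2 peptide, with 1 uM T3 present; readout after 5 hr.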
# TR SRC2 fluor cs = counter-screen for TRb-SRC2 inhibitors: fluorescence interference | TRb/SRC2 Texas Red total fluorescence interference | Potency, µM (series often up to 106 µM), for inactives: top-dose fluorescence change, negative = quenching | actives 0.29% (n = 280,000) | AID 1479; active = well fitted curve in either direction with a large enough effect; inconclusive = small, poorly fitted or top-dose-only effect
#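 Flags fluorescent or light-absorbing compounds by total fluorescence, S + 2P, at 555 nm excitation and 632 nm emission. Mixture: 20 nM Texas Red SRC2 peptide, 0.6 uM human TRb LBD, 1 uM T3, 5% DMSO; compound exposure 5 h at ambient temperature.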
# Tau fluor cs = counter-screen for tau fibril formation inhibitors; Potency, µM (highest dose often 57.7 µM), inactives show top-dose activity change, negative = decrease; tau K18 P301L Alexa594 fluorescence, heparin fibrillization; actives 0.93% (n = 280,000); note: nearly all actives have a fitted effect of over 55% in size
#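 Human tau K18 P301L (15 uM unlabeled, 0.24 uM Alexa 594-labeled) in 100 mM sodium acetate pH 7 with 20 uM heparin, 6 hr at 37 C. ThT 30 uM added, 1 hr ambient; Alexa 594 FP and total fluorescence read at 555/632 nm.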
# Tau ThT inhib = inhibitors of human tau fibril formation, thioflavin T binding. P10636. recombinant tau K18 P301L, heparin-induced fibrillization, ThT fluorescence. Potency, µM (series often up to 57.4 µM), for the others: at the highest dose activity, negative = inhibition, most hits filed as inhibitors. actives 2.1% (n = 270,000); note: nearly all actives have a fitted effect of over 55% in size
#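 Using a mix of unlabeled (15 uM) and Alexa 594-labeled (0.24 uM) tau K18 P301L, heparin-triggered fibrillization over 6 hr at 37 C was scored by ThT fluorescence.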
# * marks the source's active call; other numbers are inactive results; ? = inconclusive; nt = no result given; [ ] = another dose, or the depositor's remark. Unless noted, calls come from the whole dose curve; as a rule, active = well fitted curve in the direction sought with a large enough effect; inconclusive = small, poorly fitted or top-dose-only effect, or another doubt; inactive = no such curve, though single readings can be large; an effect the other way counts as inactive or inconclusive. Unless noted, % is set by controls: 0 for no effect and ±100 for the full control effect; potency is the fitted concentration of half-maximal effect.
SMILES,Tau fibril FP,GoLoco inh red,TRb-SRC2 inh,TR SRC2 fluor cs,Tau fluor cs,Tau ThT inhib
CC1(OC(=O)c2ccc(Cl)nc2)C(=O)C=C2C=C3CCCN3C=C2C1=O (stereo not drawn),?,-8.2%[14.2 µM],4.6%[11.2 µM],-13.0%[11.2 µM],-10.9%[11.6 µM],5.01µM*
COc1ccc(-c2nnc3n2N=C(c2cc(OC)ccc2OC)CS3)c(OC)c1,nt,nt,-0.1%,-2.0%,nt,nt
Cc1ccc(NC(=O)COc2ccccc2C(=O)Nc2ccccc2)cc1Cl,4.47µM*,3.6%,13.4%,-0.3%,?,-0.9%
c1ccc(Nc2cccc(Nc3ccccc3)n2)cc1,3.5%,16.0%,4.0%,1.7%,12.6µM*[quencher],14.1µM*
COc1cc(C(=O)Nc2ccc(S(=O)(=O)N(C)c3ccccc3)cc2)cc(OC)c1OC,?,-8.1%,4.0%,5.0%,?,-6.5%
COc1cc(/C=N/NC(=O)c2ccc(-c3ccccc3)cc2)cc(OC)c1OC,-16.7%,9.0%,-15.3%,-2.4%,?,?
Cc1ccc(-c2[nH]nc(N)c2N=Nc2cccc(Cl)c2C)cc1,?,-8.7%,2.7%,-1.9%,6.31µM*[quencher],12.6µM*
Oc1ccc(Nc2nc(-c3ccc(O)cc3)cs2)cc1,2.1%,-3.2%,20.6%,?,14.1µM*[quencher],6.31µM*
CNC(=O)COc1ccc(Nc2nnc(-c3ccc(C)c(S(=O)(=O)NC(C)(C)C)c3)c3ccccc23)cc1,8.7%,nt,-8.3%,0.199µM*[quencher],?,?
COc1ccc(NC(=O)CSc2nc(-c3ccc(OC)cc3)[nH]c2-c2ccc(OC)cc2)cc1,7.4%,nt,-2.7%,-1.0%,8.91µM*[quencher],-11.2%
O=C(O)c1cc(N/N=C/C(Cl)=C/c2ccccc2)ccc1Cl,-4.1%,-3.7%,-3.9%,-2.7%,-29.5%,14.1µM*
CCN1CCN(Cc2c(O)ccc3oc(C)c(C(=O)Nc4cccc(Cl)c4C)c23)CC1,-4.5%,nt,-4.8%,?,-6.7%,-4.0%
CC(C)c1nnc(N2C(=O)c3oc4ccccc4c(=O)c3C2c2cccc(O)c2)s1 (stereo not drawn),-11.4%,nt,2.5%,1.7%,-25.4%,-15.2%
CCCNC(=O)OC[C@@H]1O[C@H](CCO/N=C\c2ccc(C(=O)N3[C@H](c4ccc(C)cc4)[C@@H](C)CC[C@H]3C(=O)OC)cc2)C=C[C@@H]1Oc1ccc(OC)cc1,2.6%[11.6 µM],nt,-9.5%[11.2 µM],-0.5%[11.2 µM],-3.6%[11.6 µM],-9.5%[11.5 µM]
O=C(O)c1cccc(S(=O)(=O)Nc2ccc3[nH]c(=O)[nH]c3c2)c1,-12.4%,2.3%,-1.0%,-4.1%,?,?
O=[N+]([O-])c1cccc(NC(=S)NCCc2ccccc2)c1,-2.7%,-8.8%,-18.6%[53 µM],316µM*[quencher],-4.1%,0.0%
O=C(O)CSc1ncccc1[N+](=O)[O-],nt,-5.7%[14.2 µM],nt,nt,nt,nt
CCCC[C@@H]1C[C@H]1C(NC(=O)Cc1ccccc1)c1ccc(-c2ccccc2)cc1 (stereo partly drawn),3.2%,9.4%,4.6%,1.3%,-15.1%,-12.9%
O=C(Nc1ccc(Cl)c([N+](=O)[O-])c1)c1ccc(NCCCN2CCOCC2)c([N+](=O)[O-])c1,-15.8%,3.2%,-11.4%,-0.5%,-27.7%,2.51µM*
O=C(Nc1ccc(OCC(F)(F)C(F)F)cc1)c1ccncc1,4.7%,-2.4%,1.7%,-3.7%,-12.4%,-14.5%
O=C(OCn1ncc(Br)c(Br)c1=O)c1ccc(F)cc1,?,-4.2%,-6.3%,-2.1%,-5.7%,?
COc1ccc(/C=C2\SC(=O)N(CCNC(=O)Cc3coc4cc(C)ccc34)C2=O)cc1OC,?,41.9%,-1.9%,-0.1%,-24.8%,12.6µM*
CO[C@H]1[C@@H](OC(N)=O)[C@H](O)[C@@H](Oc2ccc3c(O)c(NC(=O)c4ccc(O)c(CC=C(C)C)c4)c(=O)oc3c2C)OC1(C)C,nt,1.3%[21.6 µM],2.5%[53 µM],-1.0%[53 µM],nt,nt
CC1=NN(c2ccc(C(=O)OC(C)C)cc2)C(=O)/C1=C\C=C\c1ccco1,-3.8%,22.1%,7.4%,0.2%,-5.6%,3.3%
CC1CCCCN1C(=O)Cn1cc(/C=C2/C(=O)Nc3ccccc32)c2ccccc21 (stereo not drawn),15.2%,6.5%,4.6%,-9.6%,?,10µM*
SMILES,Tau fibril FP,GoLoco inh red,TRb-SRC2 inh,TR SRC2 fluor cs,Tau fluor cs,Tau ThT inhib
CN1C=C/C(=C\c2cc[n+](C)c3ccccc23)c2ccccc21,?,-18.7%,-4.7%,-1.5%,?,14.1µM*
Cc1cccc(-c2nc3c4ccccc4nc(N4CCN(c5cccc(Cl)c5)CC4)n3n2)c1,-0.5%,nt,-6.5%,2.1%,-3.1%,14.7%
O=C(O)CCSCc1ccc(I)cc1,nt,-8.1%[14.2 µM],nt,nt,nt,nt
CC1CC(CC(=O)NNc2nc(-c3ccccc3)cs2)C(=O)O1 (stereo not drawn),0.7%,-2.4%,3.7%,-1.6%,-7.7%,-14.0%
COc1cc(C(=O)Nc2ccc(N(C)C)cc2)cc(OC)c1OC,10.3%,nt,-3.1%,-2.4%,-17.4%,15.8µM*
O=C(CCCn1c(=O)c2cccn2c2ccc(F)cc21)NCCc1ccccc1,-6.9%,nt,-1.0%,?,3.8%,-5.6%
Cc1cc(N)ccc1-n1c(C)ccc1C,?,-61.1%,7.94µM*,12.6µM*[fluorescent],-28.9%,14.1µM*
N#C/C(=N\Nc1ccc(S(=O)(=O)N2CCCCCC2)cc1)C(N)=S,6.1%,19.7%,-6.7%,-8.6%,-19.4%,14.1µM*
O=C(Oc1ccccc1F)c1nc(SCc2ccccc2F)ncc1Cl,-8.9%,nt,-1.0%,-0.3%,-24.6%,22.4µM*
CC(C)C[C@H](NC(=O)[C@H](CC(C)C)NC(=O)[C@H](Cc1ccc(O)cc1)NC(=O)CNC(=O)[C@H](C)NC(=O)[C@H](CO)NC(=O)[C@H](CC(N)=O)NC(=O)[C@H](CC(C)C)NC(=O)[C@@H](NC(=O)[C@H](Cc1c[nH]c2ccccc12)NC(=O)CN)[C@@H](C)O)C(=O)NCC(=O)N1CCC[C@H]1C(=O)N1CCC[C@H]1C(=O)N1CCC[C@H]1C(=O)NCC(=O)N[C@@H](Cc1ccccc1)C(=O)N[C@@H](CO)C(=O)N1CCC[C@H]1C(=O)N[C@@H](Cc1ccccc1)C(=O)N[C@@H](CCCNC(=N)N)C(N)=O,nt,nt,7.4%,3.9%,nt,nt
CN(C)c1ccc(C(=S)N2CCN(c3ccc([N+](=O)[O-])cc3)CC2)cc1,3.2%,20µM*,1.7%,-3.8%,-8.8%,-7.2%
O=C(O)c1c(Cl)c(Cl)c(Cl)c(Cl)c1-c1c2cc(I)c(=O)c(I)c-2oc2c(I)c(O)c(I)cc12,-130.4%,32.5%,5.01µM*,2.82µM*[fluorescent],1.58µM*[fluorescent],3.16µM*
O=C1C(Cl)=C(Nc2ccccc2O)C(=O)N1CCc1ccccc1,?,19.7%,2.5%,-1.8%,?,10µM*
